Laboratory results as given in PubChem BioAssay AID463173 (ICCB-Longwood Screening Facility, Harvard Medical School, 2010).
The whole screen tested about 52,000 compounds, of which about 1,700 (3.3%) were called active. The full list was thinned out, with actives kept by preference. A number with no mark means an inactive call. Rule as the data show it: active = survival mostly below about 52% (no sharp cut-off); inactive = mostly above about 56%.

Test system: Wild type
Assay: growth inhibition of S. aureus wild type versus tarO mutant, primary screen, teichoic acid synthesis inhibitors, RN4220, OD600 (AID 463173)
Conditions: S. aureus RN4220 wild type/DeltatarO growth, OD600, 18 h, stronger effect = lower value, screened at 18.75 µg/mL (by protocol)

Compound | survival
CSc1nnc(COc2ccc(Cl)cc2)n1C | 101%
O=C(Nc1ccc(F)cc1)N1CCN(C(=O)c2nsc3ccccc23)CC1 | 14% (active)
O=S(=O)(NCc1ccc(F)cc1)c1ccc2[nH]c3c(c2c1)CCCCC3 | 55%
N#Cc1nc(COc2ccccc2Cl)oc1NCCc1ccccc1 | 25%
COCCNC(=O)c1ccc(-c2nc(CN3CCc4ccccc43)c(C)o2)cc1 | 75%
Cc1cccc(-c2nc(S(=O)(=O)c3ccc(Cl)cc3)c(N3CCCCCC3)o2)c1 | 41%
CCCCN(CCCC)C(=O)c1cc2c(=O)n3ccccc3nc2s1 | 61%
O=C(c1noc2c1CCCCC2)N1CCN(c2ccc(Cl)cc2)CC1 | 73%
Cc1cc(Nc2ccccc2Cl)n2nc(-c3ccco3)nc2n1 | 78%
CCOC(=O)c1c(NC(=O)c2ccc(S(=O)(=O)N(CC)CC)cc2)sc2c1CCCCC2 | 80%
CCOC(=O)C1=C(CN2CCN(c3ccccc3)CC2)NC(=O)NC1c1ccc(C)cc1 (stereo not given) | 127%
COCCCNC(=O)C1CCN(c2nn3cc(-c4ccc(F)cc4)nc3s2)CC1 | 88%
Cc1ccc(NC(=O)NC(C)c2c(-n3cccc3)sc(C)c2C)cc1F (stereo not given) | 74%
Cc1ccccc1OC(=O)c1cc(-c2ccc3c(c2)OCCO3)on1 | -6% (active)
CCC1=NN(C(=O)Cc2ccccc2)C(O)(c2ccccc2)C1 (stereo not given) | 107%
CCc1ccc(NC(=O)CSc2nc3c([nH]c4ccccc43)c(=O)n2-c2ccc(C)cc2)cc1 | 159%
Cc1cc2ccccc2n1-c1ccc(C(=O)N2CCC(C(=O)NCc3ccc(F)cc3)CC2)s1 | 1% (active)
Cc1nn(C)c(C)c1CCNC(=O)Nc1cccc(Cl)c1C | 63%
Cc1ccc(C(=O)NCCc2csc(-c3cccc(F)c3)n2)cc1C | 78%
CCCCCOc1ccc(/C=C/C(=O)Nc2sc(C)c(C)c2C(=O)OCC)cc1OC | 132%
Cc1cccc(CNC(=O)Cn2ccc3cc(S(=O)(=O)N4CCCCCC4)ccc32)c1 | -6% (active)
CC(C)/C=N/NC(=O)c1ccc2c(c1)NC(=O)C(C)(C)O2 | 108%
COC(=O)C1CCN(C(c2ccccc2Cl)c2sc3nc(-c4ccco4)nn3c2O)CC1 (stereo not given) | 80%
Cc1ccc(S(=O)(=O)C(CNC(=O)c2ccc(C(F)(F)F)cc2)c2ccco2)cc1 (stereo not given) | 134%

Compound | survival
Cc1c(Cl)cccc1NC(=O)CSc1nc(=O)n(Cc2ccco2)c2c1CCC2 | 120%
COc1ccc(NC(=O)c2cc3c(=O)n(Cc4ccco4)ccc3nc2C)c(OC)c1 | 88%
Cc1ccc(NS(=O)(=O)c2ccc3[nH]c4c(c3c2)CCCCCC4)cc1 | 71%
Cc1ccc(CNC(=O)c2ccc3c(O)c(S(=O)(=O)c4ccccc4)c(=O)[nH]c3c2)cc1 | 83%
CN(C)c1ccc(-c2nnc3n(Cc4ccccc4)c(=O)c4ccccc4n23)cc1 | 83%
CCOCCCNC(=O)c1ccc(-c2nc(CS(=O)(=O)c3ccccc3)c(C)o2)cc1 | 87%
Cc1c(C(=O)Nc2ccccc2Br)oc2ccc(S(=O)(=O)N3CCOCC3)cc12 | 113%
CCOc1cccc(CC(=O)N2CCc3c([nH]c4ccccc34)C2c2ccccc2)c1OCC (stereo not given) | 81%
CN(Cc1ccccc1)C(=O)c1cc(-c2cccc(Cl)c2)on1 | -15% (active)
CCCOc1ccc(Nc2cc(C)nc(C)n2)cc1 | 82%
CC1Cc2ccccc2N1S(=O)(=O)c1nnc(NC(=O)c2cccc(F)c2)s1 (stereo not given) | 10% (active)
Cc1ccc(-n2nc(C)c3nc(CCC(=O)Nc4ccc(F)cc4)c(=O)n(C)c32)cc1 | 80%
CCOc1ccc(NC(=O)c2ccc(-c3cccc(Cl)c3C)o2)cc1 | 66%
Cn1cnc2c(=O)oc3ccc(S(=O)(=O)N4CCN(c5ccccc5)CC4)cc3c21 | 87%
O=C(Nc1ccc(Cl)cc1)c1ccc2oc(=O)n(Cc3ccccc3)c2c1 | 63%
Cc1nn(C(=O)COc2ccccc2)c(C)c1Sc1ccccc1 | 94%
CC(Oc1ccccc1)C(=O)Nc1ccc(C(=O)OCc2cc(=O)n3ccsc3n2)cc1 (stereo not given) | 72%
Cc1ccc(Cl)cc1N1CCN(CCCNC(=O)Cn2ncc3c([nH]c4ccccc43)c2=O)CC1 | 99%
Cc1ccc(-c2cc3ncc(C(=O)c4cc(Cl)c(C)cc4O)cn3n2)cc1 | 91%
CCOC(=O)N1CCC(NC(=O)c2cnn(-c3ccc(F)cc3F)c2C2CCN(C(=O)OC(C)(C)C)CC2)CC1 | 82%
Cc1ccc(CNC(=O)c2cc(Sc3ccc(F)cc3F)nc3ccccc23)cc1 | 94%
Cc1ccc(N2CCN(S(=O)(=O)c3ccc(-n4cnnn4)cc3)CC2)c(C)c1 | 97%
COc1cc(C(=O)N2CCC(c3ccncc3)CC2)cc(OC)c1OC | 78%
COc1ccc(Nc2c3c(nc4ccccc24)CCC3)cc1Cl | 72%

Compound | survival
COc1nnc(-c2ccc(N3CCCCC3)c(NC(=O)c3ccc(C)cc3)c2)c2ccccc12 | 36%
Cc1ccc(CNC(=O)c2c(C)oc3ncnc(N4CCOCC4)c23)cc1 | -1% (active)
Cc1ccc(OCC(=O)Nc2cccc(-c3nc4ccccc4s3)c2)cc1 | 55%
CCOC(=O)c1c(C)oc2ncnc(N3CCN(c4ccccc4)CC3)c12 | 68%
O=C(Nc1ccc(Cl)c(C(F)(F)F)c1)C1CCN(S(=O)(=O)c2cccc3nonc23)CC1 | 90%
Cc1ccc(NS(=O)(=O)c2c(C(=O)N3CCC(C)CC3)c(C)n(C)c2C)cc1Cl | 131%
COc1ccccc1CNc1nc2ccccc2c2nc(-c3cccnc3)nn12 | 67%
COc1cc(NC(=O)c2cc3c(=O)n(Cc4cccs4)ccc3nc2C)cc(OC)c1OC | -2% (active)
COc1ccc(-n2c(-c3ccc(Cl)cc3)cc3c2CC(C)(C)CC3=O)c(OC)c1 | 3% (active)
CCc1ccc(-n2c(N3CCN(c4cccc(C)c4C)CC3)nc3ccccc3c2=O)cc1 | 81%
COc1ccc(-c2c3c(=O)n(C)c(=O)n(C)c3c3n2-c2ccccc2NC3c2ccc(OC)cc2)cc1 (stereo not given) | 8% (active)
COc1ccc(-n2c(SC)nc3sc4c(c3c2=O)CCN(C(C)=O)C4)cc1 | 126%
COc1ccc(NC(=O)c2oc3ccc(S(=O)(=O)N4CCOCC4)cc3c2C)c(OC)c1 | 152%
Cc1ccccc1C(=O)Nc1nc2c(s1)CC(C(C)(C)C)CC2 (stereo not given) | 124%
COc1ccc(/C=C\c2onc(C)c2S(=O)(=O)N2CCC(C(=O)Nc3ccc(C)c(F)c3)CC2)cc1 | 93%
Cc1nn2c(-c3ccco3)ccnc2c1-c1ccc(F)cc1 | 75%
CN(C)c1ccc(-c2nc(-c3cccs3)c(-c3cccs3)[nH]2)cc1 | 65%
CCCCN(CC)C(=O)Cn1ncc2c3ccccc3n(CCC)c2c1=O | 98%
CCc1ccc(NC(=O)C2CCN(c3nn4cc(-c5ccc(OC)cc5)nc4s3)CC2)cc1 | 71%
O=C(c1cccc(Cl)c1)N1CCC(c2nc3c(nnn3Cc3ccc(F)cc3F)c(=O)[nH]2)CC1 | 9% (active)
COc1ccccc1OC(C)C(=O)Nc1cccc(-c2nc3ccccc3o2)c1 (stereo not given) | 3% (active)
CCOC(=O)C1CCN(C(c2ccccc2OC)c2c(O)cc(C)n(CCOC)c2=O)CC1 (stereo not given) | 70%
Cc1ccc(S(=O)(=O)c2nc(-c3ccccc3Cl)oc2N2CCCCCC2)cc1 | 20%
Cc1nn(CC(=O)Nc2ccc(C(C)C)cc2)c(=O)c2c(C)n(-c3ccc(Cl)cc3)nc12 | 90%

Compound | survival
CN(Cc1ccccc1)S(=O)(=O)c1ccc(F)c(C(=O)Nc2cccc(Cl)c2Cl)c1 | 159%
CCOc1ccc(-c2cc(NC(=O)Nc3cccc(C(C)=O)c3)c(C(=O)OC)s2)cc1 | 81%
COc1ccc(-c2nc(C)c(CCNC(=O)c3ccc(C(F)(F)F)cc3)s2)cc1OC | -4% (active)
CN(C(=O)C1=CC(c2ccc3c(c2)OCO3)=NS(=O)(=O)N1C)c1ccccc1 | 89%
COc1cc2c(cc1NC(=O)COc1cc(C)cc(C)c1)oc1ccccc12 | 75%
CCOc1ccc(NC(=O)c2ccc3nc(C(C)C)oc3c2)cc1 | 70%
CCOC(=O)c1noc2ncnc(NCc3ccccc3OC)c12 | 72%
O=C(O)CSc1nc2ccccc2nc1N1CCCCC1 | 62%
CC(C)OCCCNC(=O)C(=O)Nc1c2c(nn1-c1ccccc1)CS(=O)(=O)C2 | -6% (active)
CCOC(=O)c1cc2oc(C)cc2n1CC(=O)NC1CC1 | 94%
CCCN(CCC)C(=O)CSc1c2c(nc3ccc(Cl)cc13)CCCC2 | 52%
Cc1ccc(-c2cc(C(=O)Oc3ccccc3Cl)no2)cc1C | -6% (active)
O=C(CCSCc1ccc(Cl)cc1)NCCc1ccccc1 | -6% (active)
Cc1cc(C)c(NC(=O)c2oc3c(c2C)-c2[nH]ncc2CC3)c(C)c1 | 81%
COc1ccccc1C(=O)Nc1ccc(OCc2cc(=O)n3ccc(C)cc3n2)cc1 | 85%
CC1CCN(c2ccc(-c3nc(-c4ccccc4)no3)cc2[N+](=O)[O-])CC1 | 112%
CCc1ccc(CNC(=O)c2cc3c(=O)n(Cc4cccs4)ccc3nc2C)cc1 | 0% (active)
COc1ccccc1C(=O)N1c2ccccc2C(C)(c2ccc(Cl)cc2)CC1(C)C (stereo not given) | 2% (active)
Cc1cccc(C(=O)Nc2nnc(S(=O)(=O)N3c4ccccc4CC3C)s2)c1 (stereo not given) | 21%
Cc1cccc(-n2c(SCC(=O)Nc3ccccc3C)nc3c(oc4ccccc43)c2=O)c1 | 86%
O=c1cc(-c2ccccc2)nc(SCc2nc(-c3cccc(C(F)(F)F)c3)no2)[nH]1 | 83%
CCCCOc1ccc(CNC(=O)c2cnc3sc(N4CCC(C)CC4)nn3c2=O)cc1 | 127%
COc1ccc(-c2nc(SCC(=O)NC(C)CCc3ccccc3)n[nH]2)cc1 (stereo not given) | -1% (active)
